SMN2 splice up: increases expression of the SMN2 splice variant | Potency, µM (doses to about 46.1 µM), without a hit: top-dose activity change, positive = activation, actives largely listed as activators | 2.8% of 210,000 active | HEK293 SMN2-luciferase splicing reporter, luminescence, 30-36 h; further: % of control where 0% means no effect; nearly all actives have a fitted effect of over 55% in size
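qHTS luciferase splicing reporter: luminescence rises when SMN2 exon 7 is included in transfected HEK293 cells. Compound exposure lasted 30-36 h at 37C, with 4.5 mM final sodium butyrate as control, followed by a ONE-Glo read.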
NPC1 prom act: NPC1 promoter activation. 2.4% of 320,000 active. Huh7 NPC1 promoter luciferase reporter, 24 h. Potency, µM (highest dose often 9.22 µM), for inactives: at the highest dose activation, hits mostly activators; further: % of control where 0% means no effect; nearly all actives have a fitted effect of over 60% in size
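NPC1 promoter–luciferase Huh7 cells; 24 h compound; luminescence.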
ELG1 DNA repair: inhibitors of ELG1-dependent DNA repair in HEK293T cells; HEK293T ELG1-luciferase reporter, luminescence, 16 h; DNA damage induced by 5-fluorouridine; Potency, µM (titrated, usually from 46.1 µM), inactives show at the top dose activity change, negative = inhibition, actives largely listed as inhibitors; 2.3% of 330,000 active; AID 504467; further: on the % scale 0 is the no-effect control and ±100 the full control effect; nearly all actives have a fitted effect of over 55% in size
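Quantitative HTS, concentration-response format. 2,000 cells/well co-treated with 5-fluorouridine and compound, 16 hr in 5% CO2 at 37 °C; ONE-Glo luminescence read after 30 min.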
FLuc modulator: counter-screen for miR-21 project: firefly luciferase inhibitors or activators; P08659; purified FLuc, Km substrates, luminescence inhibition; Potency, µM (top dose mostly 57.5 µM), without a hit: top-dose activity change, negative = inhibition, actives largely listed as inhibitors; 6.9% of 360,000 active; AID 588342;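 further: plate controls were vehicle for no effect and reference inhibitor for full effect; nearly all actives have a fitted effect of over 55% in size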
Target sequence (P08659 whole entry, looked up): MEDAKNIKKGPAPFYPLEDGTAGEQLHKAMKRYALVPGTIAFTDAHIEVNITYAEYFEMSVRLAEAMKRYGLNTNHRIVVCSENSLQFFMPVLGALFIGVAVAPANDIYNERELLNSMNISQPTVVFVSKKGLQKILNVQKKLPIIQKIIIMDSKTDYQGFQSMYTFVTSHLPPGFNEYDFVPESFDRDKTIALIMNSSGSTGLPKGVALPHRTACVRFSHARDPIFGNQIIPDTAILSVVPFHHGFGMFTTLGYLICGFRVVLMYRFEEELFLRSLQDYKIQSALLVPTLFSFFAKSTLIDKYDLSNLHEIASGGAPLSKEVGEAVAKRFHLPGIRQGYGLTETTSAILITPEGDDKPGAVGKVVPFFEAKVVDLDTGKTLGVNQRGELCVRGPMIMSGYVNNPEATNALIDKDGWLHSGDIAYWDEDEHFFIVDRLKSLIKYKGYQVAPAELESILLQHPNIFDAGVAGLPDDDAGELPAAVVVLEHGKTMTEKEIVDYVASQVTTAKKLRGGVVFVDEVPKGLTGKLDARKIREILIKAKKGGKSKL
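Purified P. pyralis luciferase (10nM final) with 10uM D-luciferin and 10uM ATP (Km levels) in 50mM Tris acetate pH 7.5, 10mM Mg acetate, 0.01% Tween-20, 0.05% BSA; qHTS 6-point titration, ~60 µM downward; luminescence read.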
ELG1 genotoxic: genotoxicity induction in ELG1-luciferase HEK293T cells | 1.3% of 330,000 active | HEK293T ELG1-luciferase reporter, luminescence, 16 h | Potency, µM (titrated, usually from 46 µM), for inactives: top-dose activity change, positive = activation, hits mostly activators; further: % of control where 0% means no effect; nearly all actives have a fitted effect of over 60% in size
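Cells (2,000/well) expressing the ELG1-luciferase fusion are dosed by pin tool and kept 16 hr at 37 °C, 5% CO2. Signal comes from ONE-Glo luciferase reagent after 30 min at room temperature.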
Rab9 prom act: activates the Rab9 promoter | 2.8% of 320,000 active | Huh7 Rab9 promoter-luciferase reporter, luminescence, 24 h | Potency, µM (doses to about 9.22 µM), without a hit: at the top dose activation, negative = inhibition, actives largely listed as activators; further: % of control where 0% means no effect; nearly all actives have a fitted effect of over 60% in size
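Luciferase signal after 10 min detection reagent at ambient indicates Rab9 promoter upregulation; stably transfected Huh7 cells were treated 24 h with compound in DMSO at 37 °C, 5% CO2.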
Starred values were filed as active, the others as inactive; [ ] = another dose, or the depositor's remark. A selection: hits, their analogues and other compounds. The true share with any hit is near 9.2%. The call rests on the fitted dose curve; in most records, active means well fitted curve in the direction sought with a large enough effect; inconclusive means small, poorly fitted or top-dose-only effect, or another doubt; inactive means no such curve, though single readings can be large; an effect the other way counts as inactive or inconclusive. Potency means the concentration at half of the fitted maximal effect.

What do the screens show for `c1ccc(-c2ccc(-n3ccnc3)cc2)cc1`?
NPC1 prom act: 25.2%; ELG1 DNA repair: inconclusive; FLuc modulator: 23.9µM*; ELG1 genotoxic: inconclusive; Rab9 prom act: 12.4%

How did CC(C)NC(=O)CSc1ccccc1C(=O)N1CCN(S(=O)(=O)Cc2ccccc2)CC1 do in these assays?
NPC1 prom act: -2.0%; ELG1 DNA repair: 1.8%; FLuc modulator: -1.5%; ELG1 genotoxic: -0.1%; Rab9 prom act: -2.1%

What do the screens show for `COc1ccc(-c2cc3ccc(OCC(=O)NCC4CCC(C(=O)O)CC4)cc3oc2=O)cc1` (configuration not stated)?
NPC1 prom act: 3.16µM*; ELG1 DNA repair: inconclusive; FLuc modulator: 0.953µM*; ELG1 genotoxic: inconclusive; Rab9 prom act: 4.47µM*

Results for COC(=O)c1sccc1-c1ccc(/C=N/OC(=O)c2cccs2)o1 ?
NPC1 prom act: 2.2%; ELG1 DNA repair: -14.0%; FLuc modulator: 5.36µM*; ELG1 genotoxic: 3.7%; Rab9 prom act: 10.5%

What do the screens show for `COc1cccc(Nc2nc(N)c([N+](=O)[O-])c(N3CCOCC3)n2)c1`?
NPC1 prom act: -4.5%; ELG1 DNA repair: 23.1µM*; FLuc modulator: -3.0%; ELG1 genotoxic: -5.5%; Rab9 prom act: -2.0%[1.84 µM]

Results for O=c1[nH]c(-c2ccc(O)cc2)nc2scc(-c3cccs3)c12 ?
NPC1 prom act: 2.82µM*; ELG1 DNA repair: inconclusive; FLuc modulator: 10.7µM*; ELG1 genotoxic: inconclusive; Rab9 prom act: 2µM*

What do the screens show for `Cc1ccnc(SCCn2c(N3CCN(Cc4ccccc4)CC3)nc3c2c(=O)[nH]c(=O)n3C)n1`?
SMN2 splice up: 1.6%; NPC1 prom act: -0.2%; ELG1 DNA repair: 9.2µM*; FLuc modulator: -2.2%; ELG1 genotoxic: -5.6%; Rab9 prom act: -7.8%

Results for Cc1ccc(S(=O)(=O)n2nccc2-c2c(-c3ccc(Cl)cc3)noc2C)cc1 ?
NPC1 prom act: -1.0%; ELG1 DNA repair: inconclusive; FLuc modulator: 0.8%; ELG1 genotoxic: -24.4%; Rab9 prom act: -10.1%

How did CCOc1ccc(NS(=O)(=O)c2ccc3[nH]cc(C(=O)N(CC)CC)c(=O)c3c2)cc1 do in these assays?
SMN2 splice up: 3.55µM*; NPC1 prom act: 0.447µM*; ELG1 DNA repair: inconclusive; FLuc modulator: 2.69µM*; ELG1 genotoxic: inconclusive; Rab9 prom act: 0.398µM*

How did CCN(C(=O)C1CCCN(c2ncnc3c2nc2n3CCCCC2)C1)c1cccc(Cl)c1 (configuration not stated) do in these assays?
NPC1 prom act: -4.4%; ELG1 DNA repair: 20.6µM*; FLuc modulator: 1.7%; ELG1 genotoxic: -8.7%; Rab9 prom act: -6.5%

Results for Cc1cc(C(=O)Nc2c(C)n(C)n(-c3ccccc3)c2=O)c2ccccc2n1 ?
SMN2 splice up: 9.8%; NPC1 prom act: 1.8%; ELG1 DNA repair: -15.7%; FLuc modulator: 1.6%; ELG1 genotoxic: 2.9%; Rab9 prom act: 0.2%

What do the screens show for `O=C(Nc1ccccc1C(=O)N/N=C/c1ccc(O)cc1)c1ccccc1`?
NPC1 prom act: inconclusive; ELG1 DNA repair: inconclusive; FLuc modulator: 0.151µM*; ELG1 genotoxic: 15.2%; Rab9 prom act: inconclusive

Results for O=C(Nc1ccc(S(=O)(=O)N2CCCC2)cc1)c1cccnc1Cl ?
NPC1 prom act: -1.2%; ELG1 DNA repair: 0.0%; FLuc modulator: 4.5%; ELG1 genotoxic: -3.6%; Rab9 prom act: -0.4%

What do the screens show for `C=CCn1c(/N=C/c2ccc(N(C)C)cc2)nc2ccccc21`?
NPC1 prom act: 0.0%; ELG1 DNA repair: 10.4%; FLuc modulator: 0.135µM*; ELG1 genotoxic: -0.4%; Rab9 prom act: 8.8%

Results for Cc1onc(-c2ccccc2)c1C(=O)NCc1ccccc1F ?
NPC1 prom act: -5.2%; ELG1 DNA repair: -2.2%; FLuc modulator: 2.1%; ELG1 genotoxic: 0.9%; Rab9 prom act: -0.8%

Results for CCOC(=O)c1c(NC(=O)CN2CCCc3ccccc32)sc(C)c1C ?
SMN2 splice up: -17.7%; NPC1 prom act: -2.2%; ELG1 DNA repair: inconclusive; FLuc modulator: inconclusive; ELG1 genotoxic: inconclusive; Rab9 prom act: 1.7%

How did CCOc1ccc(OCCN2C(=O)c3ccccc3C2=O)cc1 do in these assays?
NPC1 prom act: -1.6%; ELG1 DNA repair: 8.2µM*; FLuc modulator: -14.7%; ELG1 genotoxic: -11.9%; Rab9 prom act: -4.3%

How did c1cnc(SCCOc2cccc3ccccc23)nc1 do in these assays?
SMN2 splice up: 22.1%; NPC1 prom act: inconclusive; ELG1 DNA repair: inconclusive; FLuc modulator: 7.57µM*; ELG1 genotoxic: 11.6µM*; Rab9 prom act: 2.24µM*

What do the screens show for `CCc1nc2ccccc2n1CCCCOc1ccccc1C`?
SMN2 splice up: -27.6%; FLuc modulator: inconclusive

What do the screens show for `CCCOc1ccc(N/C=C/C(=O)c2ccc(OC)c(OC)c2)cc1`?
NPC1 prom act: -4.7%; ELG1 DNA repair: -16.4%; FLuc modulator: inconclusive; ELG1 genotoxic: 1.3%; Rab9 prom act: 0.1%

How did Cc1ccc(CNC(=O)CSc2n[nH]c(-c3ccc(F)cc3)n2)cc1 do in these assays?
FLuc modulator: -20.0%

How did Cc1ccccc1CCNC(=O)c1cc2ccccn2n1 do in these assays?
FLuc modulator: 10.7µM*

Results for O=C(/C=C(\O)c1ccccc1)C(=O)NNC(=O)c1ccccc1[N+](=O)[O-] ?
NPC1 prom act: 10.7%; ELG1 DNA repair: 4.2%; FLuc modulator: 2.1%; ELG1 genotoxic: 1.7%; Rab9 prom act: 0.8%

What do the screens show for `CCOc1ccc(C(CC(=O)O)NC(=O)COc2ccc3ccccc3c2)cc1OC` (configuration not stated)?
NPC1 prom act: -4.3%; ELG1 DNA repair: -2.8%; FLuc modulator: -6.2%; ELG1 genotoxic: 0.2%; Rab9 prom act: -3.7%

How did COc1ccc(C)cc1NS(=O)(=O)c1ccc2[nH]c(=O)c(=O)[nH]c2c1 do in these assays?
SMN2 splice up: -2.4%; FLuc modulator: -6.9%

Results for O=C(NCc1cccs1)c1cc(-c2ccccc2)nc2ccccc12 ?
SMN2 splice up: -8.5%; NPC1 prom act: 0.1%; ELG1 DNA repair: inconclusive; FLuc modulator: inconclusive; ELG1 genotoxic: -7.7%; Rab9 prom act: 1.7%

How did O=C(N/N=C/c1ccccc1)c1ccco1 do in these assays?
NPC1 prom act: inconclusive; ELG1 DNA repair: inconclusive; FLuc modulator: 13.5µM*; ELG1 genotoxic: inconclusive; Rab9 prom act: 3.16µM*

Screening results: PubChem BioAssay, National Center for Advancing Translational Sciences (NCATS)
